From PubChem BioAssay
AmpC detergent = inhibitors of E. coli AmpC beta-lactamase with detergent | actives 0.041% (n = 370,000) | P00811 | Potency, µM (top dose mostly 114 µM), for inactives: top-dose activity change, negative = inhibition, most hits filed as inhibitors | AmpC hydrolysis of nitrocefin, absorbance 480 nm, 0.01% Triton | AID 485294;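 note: 0% = no-compound wells and -100% = no-enzyme wells; nearly all actives have a fitted effect of over 25% in size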
Target sequence (P00811 whole entry, looked up): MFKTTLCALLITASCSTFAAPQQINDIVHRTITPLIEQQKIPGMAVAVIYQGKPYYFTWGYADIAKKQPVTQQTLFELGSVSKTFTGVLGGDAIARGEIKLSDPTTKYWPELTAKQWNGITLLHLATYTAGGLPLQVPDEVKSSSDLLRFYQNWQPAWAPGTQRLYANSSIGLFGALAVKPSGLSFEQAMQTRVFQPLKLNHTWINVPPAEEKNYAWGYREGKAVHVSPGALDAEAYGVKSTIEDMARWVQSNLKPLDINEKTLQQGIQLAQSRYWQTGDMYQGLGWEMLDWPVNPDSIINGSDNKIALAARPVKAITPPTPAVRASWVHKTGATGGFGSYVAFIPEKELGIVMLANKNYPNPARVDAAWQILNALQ
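20 mM phosphate pH 7.0 + 0.01% (detergent screen) or 0.0001% Triton X-100; 5.3 nM AmpC reagent; cpd preinc 15 min RT; nitrocefin (800 uM stock) to start; A480 q20 s × 4 min; Activity was normalised to no-enzyme and no-compound control wells.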
AmpC inh no detg = AmpC beta-lactamase inhibition without detergent; AmpC nitrocefin hydrolysis, absorbance 480 nm, 0.0001% Triton; actives 0.52% (n = 330,000); P00811; Potency, µM (titrated, usually from 57.1 µM), without a hit: at the highest dose activity change, negative = inhibition, most hits filed as inhibitors;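 note: plate controls were no compound for no effect and no enzyme for full effect; nearly all actives have a fitted effect of over 20% in size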
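AmpC (5.3 nM in the dispensed reagent) in 20 mM phosphate pH 7.0 with 0.01% (detergent screen) or 0.0001% Triton X-100 was preincubated with compounds for 15 min at room temperature. Nitrocefin was then added from an 800 uM solution, and hydrolysis was followed at 480 nm.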
Sm TGR inh = inhibitors of Schistosoma mansoni thioredoxin glutathione reductase | Q962Y6 | purified TGR, DTNB reduction, TNB absorbance 405 nm | Potency, µM (top dose mostly 114 µM), without a hit: top-dose activity change, negative = inhibition, usual class: inhibitors | actives 3% (n = 360,000) | AID 485364; note: nearly all actives have a fitted effect of over 60% in size
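TGR 20 nM + NADPH 100 uM (dispensed conc.), cpd preinc 15 min RT; start with NADPH (500 uM addition) then DTNB (15 mM addition). Kinetic TNB absorbance, 405 nm filter. Four-parameter Hill fit across titration.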
Numbers without * were called inactive; ? = inconclusive; nt = not tested or not shown; [ ] = remark or other dose. Rows were chosen to be rich in hits. Some 3.3% of all compounds tested hit in one or more screens of this group. Calls come from the whole dose curve; as a rule, active = well fitted curve in the direction sought with a large enough effect; inconclusive = small, poorly fitted or top-dose-only effect, or another doubt; inactive = no such curve, though single readings can be large; an effect the other way counts as inactive or inconclusive. Unless noted, % is set by controls: 0 for no effect and ±100 for the full control effect; potency is the fitted concentration of half-maximal effect.

SMILES | AmpC detergent | AmpC inh no detg | Sm TGR inh
COc1ccccc1OCCn1c(SCC(=O)O)nc2ccccc21 | ? | -11% | 4%
Cc1cc2cc(C(c3nnnn3Cc3ccco3)N3CCc4ccccc43)c(=O)[nH]c2cc1C (configuration not stated) | ? | -42% | ?
CN(C(=O)COC(=O)/C=C/c1ccc(Cl)c(Cl)c1)c1c(N)n(Cc2ccccc2)c(=O)[nH]c1=O | ? | 70% | -3%
CC(Oc1cccc(Cl)c1)C(=O)Nc1ccc(S(=O)(=O)N(C)C2CCN(C)CC2)cc1 (configuration not stated) | ? | 59% | 0%
CCOc1ccc2cc(C3CC(c4ccco4)=NN3S(C)(=O)=O)c(=O)[nH]c2c1 (configuration not stated) | 0% | 5% | 3.2µM*
COC(=O)c1[nH]nc(C(=O)OC(C)(C)C)c1-c1ccccc1 | -8% | -7% | 22µM*
O=C(c1sc2ccccc2c1Cl)N(Cc1ccccc1)C1CCS(=O)(=O)C1 (configuration not stated) | 4% | 29% | 3%
CCOc1ccc(-c2nnc(SCC(=O)NCc3ccc(Cl)cc3)o2)cc1 | -5% | nt | 14µM*
O=C(Nc1cccc(C(F)(F)F)c1)N1CCC(CN2CCCCCC2)CC1 | 14% | nt | -26%
O=C1CC(NC23CC4CC(CC(C4)C2)C3)C(=O)N1c1ccc2c(c1)OCO2 (configuration not stated) | -10% | -12% | 45µM*
O=C1OC(c2ccccc2)=C/C1=C/c1cccs1 | ? | -57% | -34%
Nc1nc(Cl)nc(N(c2ccccc2)c2ccccc2)n1 | -8% | -24% | -8%
Oc1ccc(C[C@H]2NCCc3cc(O)c(O)cc32)cc1O | 0% | -22% | 18µM*
CN(C)/C=N/C(=S)Nc1ccccc1Cl | 4% | 2% | nt
OCCOCCN1CCN(C(c2ccccc2)c2ccc(Cl)cc2)CC1 (configuration not stated) | -11% | 150% | 0%
Cc1cccc(C(=O)N2CCc3cc(CNC(=O)c4ccnn4C)ccc32)c1 | -3% | nt | 4%
Cc1ccc(S(=O)(=O)NCc2ccc3c(c2)cc(C)n3C)cc1 | ? | 25µM* | 10%
CC(=O)N1CCN(Cc2nc3cc(NC(=O)c4cccc(Br)c4)ccc3n2C)CC1 | -2% | 118% | -3%
Cc1ccc(C(=O)O)cc1NC(=O)c1ccc2c(c1)C(=O)N(c1ccc([N+](=O)[O-])cc1)C2=O | -8% | -12% | -11%
COc1ccc(-n2c(Cc3cccn3C)nnc2SCC(=O)Nc2ccc(C(C)=O)cc2)cc1 | -12% | 128% | ?
COc1cc(OC)c(C#N)c(S(=O)(=O)Cc2ccccc2)c1 | 3% | -27% | 0%
Cc1c(Cl)cccc1NC(=S)NN1CCOCC1 | 0% | -19% | 32µM*
Cc1ccc(C(=O)N/N=C/c2cccc(OC(=O)/C=C/c3ccco3)c2)cn1 | 6% | -6% | ?
COc1cc(OC)c(C2CC(=O)N3CN(c4ccccc4C)CSC3=C2C#N)cc1OC (configuration not stated) | -7% | 1% | 32µM*
Cc1noc(C)c1NC(=O)N(C)C[C@H]1Oc2c(NC(=O)Nc3ccccc3)cccc2C(=O)N([C@H](C)CO)C[C@@H]1C | nt | 73% | nt
SMILES | AmpC detergent | AmpC inh no detg | Sm TGR inh
CC(C)C[C@H](N)c1nnc(SCc2ccc(Cl)cc2Cl)o1 | 0% | nt | 8%
Cc1cc(C)cc(NC(=O)Cc2ccc(S(=O)(=O)N3CCCC3)s2)c1 | 1% | -21% | -3%
O=C(C1CC(=O)N(C2CCCCC2)C1)N1CCN(c2cccc(C(F)(F)F)c2)CC1 (configuration not stated) | -5% | -7% | 0%
CCOc1ccc(N2C(=O)CC(N(C)Cc3ccccc3)C2=O)cc1 (configuration not stated) | -13% | -3% | 32µM*
Cc1ccc(Nc2nc(-c3ccc(O)c(O)c3)cs2)nc1 | 11% | -37% | 5.6µM*
Cc1[nH]n(-c2ccccc2)c(=O)c1C(c1ccccc1C(=O)O)c1c(C)[nH]n(-c2ccccc2)c1=O | 4% | -32% | -1%
CCOC(=O)c1ccc(NC(=O)c2c(NCc3sccc3C)sc3c2CCCCC3)cc1 | 3% | nt | 50µM*
O=C(Nc1ccc(F)c(Cl)c1)N1CCCCCC1 | -2% | -19% | 0%
COCCN(C(=O)COC(=O)CCOc1ccccc1C)c1c(N)n(Cc2ccccc2)c(=O)[nH]c1=O | ? | 121% | -2%
COCCNc1oc(/C=C/c2ccc(F)cc2)nc1S(=O)(=O)c1ccccc1 | -7% | 1% | 32µM*
CCCNC(=O)c1ccc(N2CCC3(CC2)CC(c2cccc(Br)c2)=NO3)c([N+](=O)[O-])c1 | -11% | -1% | -1%
CC(=O)c1ccc(NC(=S)NC(=O)/C=C/c2ccco2)cc1 | ? | -42% | 20µM*
CCC(=O)N1c2ccc(S(=O)(=O)CCC(=O)Nc3ccc(OC)cc3OC)cc2CC1C (configuration not stated) | 0% | 32% | 0%
CN(NC(=O)/C=C/C(=O)O)c1ncc(C(F)(F)F)cc1Cl | 6% | -29% | 20µM*
CCC(=O)N1CCc2cc(S(=O)(=O)N3CCN(c4cc(Cl)ccc4C)CC3)ccc21 | ? | -12% | -2%
CCCOc1ccc(N2C(=O)CC(N(CCC)C(=O)CCC(=O)O)C2=O)cc1 (configuration not stated) | -1% | -27% | -9%
CCOc1cc(C(N)=O)cc(Br)c1OCc1ccccc1 | -2% | 2% | nt
O=C(Oc1ccc[nH]c1=O)c1cc([N+](=O)[O-])cc([N+](=O)[O-])c1 | 2% | -5% | 79µM*
O=C(O)CSC1CC(=O)N(c2ccc(Cl)cc2)C1=O (configuration not stated) | -6% | -25% | 5%[11.4 µM]
CC1CC(C)CN(S(=O)(=O)c2ccc(C(=O)N(C)Cc3ccccc3)cc2)C1 (configuration not stated) | nt | 40% | nt
C=C(C)Cc1c(C)c(C#N)c2[nH]c3ccccc3n2c1=O | -8% | -30% | -13%
COc1ccc(S(=O)(=O)N2CCN(CCCOc3ccc(F)cc3)CC2)cc1OC | 1% | 150% | 3%
Nc1cc(N)nc(SCC(=O)NC2CCCCCCC2)n1 | -16% | -16% | 0%
CCOc1ccc(C2=CSC3=NCCN23)cc1Cl | 2% | 22% | -12%
Cc1cccc(C(=O)N=c2c(C#N)cc3c(=O)n4cccc(C)c4nc3n2Cc2ccco2)c1 | ? | -21% | 45µM*
SMILES | AmpC detergent | AmpC inh no detg | Sm TGR inh
CCn1c(=NC(=O)c2cccc(N3C(=O)CCC3=O)c2)sc2c(OC)ccc(OC)c21 | 5% | -8% | 6%
COc1cc2c(cc1OC)C(C)N(CC(=O)Nc1ccc(S(=O)(=O)N3CCCC3)cc1)CC2 (configuration not stated) | -1% | 133% | 35µM*
CC(=O)N1CCN=C1SCc1ccccc1F | -7% | 3.5µM* | -9%
CCCCNC(=O)N(O)C1N(/N=C/c2ccco2)C(=S)SC1(C)C (configuration not stated) | -4% | -21% | 28µM*
COc1ccc(NC(=O)c2c(NCc3cccc(OC)c3)sc3c2CCCC3)cc1 | 8% | nt | -33%
CC1=CC(C)(C)N(C(=O)Nc2ccccc2)c2ccccc21 | ? | -7% | ?
CCOc1cc(N2CCOCC2)c(OCC)cc1NC(=O)c1ccc(OCc2c(C)noc2C)c(OC)c1 | -14% | 9% | 0%
